Results: PubChem BioAssay (NCI)
Compounds without any hit were thinned out: in the full panel of roughly 79,000, 15% have a hit. Values without a mark were called inactive. Active and inactive are the calls of the source. Cut-off read from the data, not from the text of the source: active = growth inhibition above about 70%; inactive = the rest.

Tests used:
[1] = NCI Yeast Anticancer Drug Screen. Data for the rad50 strain (AID 155);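 note: 0% = growth of vehicle-only cultures of the same strain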; conditions: S. cerevisiae rad50 strain growth inhibition, stronger effect = higher value
Procedure, shortened: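 Vehicle-treated cultures provide the reference for the growth inhibition reported for compound-exposed, repair-deficient yeast.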

[2] = NCI Yeast Anticancer Drug Screen. Data for the mec2-1 strain (AID 157); conditions: S. cerevisiae mec2-1 strain, stronger effect = higher value
Procedure, shortened: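 Cells of the genetically defined mec2-1 yeast strain are incubated with test compound. Inhibition of growth is calculated against vehicle-treated controls.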

[3] = NCI Yeast Anticancer Drug Screen. Data for the sgs1 mgt1 strain (AID 161);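 note: 0% = growth of cultures given vehicle only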; conditions: S. cerevisiae sgs1 mgt1 strain, stronger effect = higher value
Procedure, shortened: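 Test agents were incubated with a DNA-repair-mutant yeast strain. Growth was then read and compared against vehicle-treated controls.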

[4] = NCI Yeast Anticancer Drug Screen. Data for the cln2 rad14 strain (AID 165);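 note: 0% = growth equal to vehicle treated cultures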; conditions: S. cerevisiae cln2 rad14 strain, stronger effect = higher value
Procedure, shortened: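 The screen exposed genetically defined yeast (cln2 rad14) to test compounds and scored growth inhibition relative to vehicle-treated controls.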

[5] = NCI Yeast Anticancer Drug Screen. Data for the bub3 strain (AID 167); conditions: S. cerevisiae bub3 mutant strain, stronger effect = higher value
Procedure, shortened: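 Mutant yeast screening strain plus compound; vehicle-treated cultures serve as the 0% inhibition reference.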

[6] = NCI Yeast Anticancer Drug Screen. Data for the mlh1 rad18 strain (AID 175); conditions: S. cerevisiae mlh1 rad18 strain growth inhibition, stronger effect = higher value
Procedure, shortened: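 Compound-treated yeast growth, normalised to vehicle controls. Strain bears defined DNA repair mutations.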

[7] = at 5.0 µM (retest, dose inferred, filed as 0.5)
[8] = at 50.0 µM (retest, dose inferred, filed as 5.0)

Row | Structure (SMILES) | growth inhibition [1, 7] [%] | growth inhibition [1, 8] | growth inhibition ([1]; at 50.0 µM) | growth inhibition [2, 7] [%] | growth inhibition [2, 8] | growth inhibition ([2]; at 50.0 µM) | growth inhibition [3, 7] [%] | growth inhibition [3, 8] | growth inhibition ([3]; at 50.0 µM) | growth inhibition [4, 7] [%] | growth inhibition [4, 8] | growth inhibition ([4]; at 50.0 µM) | growth inhibition [5, 7] [%] | growth inhibition [5, 8] | growth inhibition ([5]; at 50.0 µM) | growth inhibition [6, 7] [%] | growth inhibition [6, 8] | growth inhibition ([6]; at 50.0 µM)
1 | O=[N+]([O-])/C=C/c1cc2ccccc2[nH]1 | 6 | 99% (active) | 99.5% (active) | -6 | 100% (active) | 99.5% (active) | 9 | 99% (active) | 99.4% (active) | 11 | 99% (active) | 96.5% (active) | -8 | 100% (active) | 99.5% (active) | 16 | 99% (active) | 99.2% (active)
2 | Cc1nn(-c2ccc(S(=O)(=O)[O-])cc2)c([O-])c1N=[N+](C)c1ccc(-c2ccc(N=Nc3ccc4c(S(=O)(=O)[O-])cc(S(=O)(=O)[O-])c(N)c4c3[O-])c([O-])c2)cc1[O-].[Cu+2].[Cu+2].[Na+] | 6 | -15% | -26.5% | -3 | -17% | 18.9% | 6 | -15% | -19.4% | -7 | -28% | 64.5% | -9 | -11% | -60.1% | -9 | -4% | 17.6%
3 | Fc1ccc(C2(CCCN3CCc4[nH]c5cc(F)ccc5c4C3)OCCO2)cc1 | 31 | 97% (active) | 70.2% (active) | 27 | 98% (active) | 79% (active) | 25 | 99% (active) | 84.5% (active) | 18 | 96% (active) | 83.3% (active) | 24 | 98% (active) | 39.5% | 29 | 99% (active) | 91% (active)
4 | CCOC(=O)C(=Cc1ccc(C(=O)OC)cc1)C(=O)OCC | 10 | 58% | 82.2% (active) | 11 | 86% (active) | 75.2% (active) | -2 | 63% | 75.3% (active) | 38 | 80% (active) | 69.5% | 12 | 93% (active) | 77.2% (active) | 14 | 88% (active) | 62.8%
